Shown are actives, neighbours in structure and some others; about 3.9% of the full set was active somewhere.
TWEAK Fn14 block – blocks TWEAK-Fn14 interaction in a reporter cell assay; TWEAK-stimulated Fn14 reporter cells, luciferase luminescence, 8 h; inhibition, % at 10 µM; AID 1159606; 360,000 compounds, 2% hits; in the data active = inhibition above about 50%
aSyn UTR inh – 5' untranslated region of α-synuclein, MLPCN primary screen. alpha-synuclein 5'UTR reporter, inhibitor activity. inhibition, % (tested at 7.5 µM). 300,000 compounds, 0.82% hits. AID 1813; in the data active = inhibition above about 60%;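 note: H4 neuroglioblastoma cells stably carrying SNCA 5'UTR luciferase fusion; 0% = DMSO wells and 100% = positive control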
HSP90 refold inh – HSP90 refolding inhibition in rabbit reticulocyte lysate; luciferase refolding luminescence, 3 h; inhibition, % at 5.6 µM; 290,000 compounds, 0.91% hits; AID 1789;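 active = inhibition above the screen-wide mean plus 3 SD, computed separately per campaign, cut at about 16% in these data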;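 note: 0% = DMSO wells and 100% = 60 µM geldanamycin wells; inhibitors lower the luminescence because luciferase stays unfolded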
TROY signal inh – blocks TROY-dependent signaling in reporter cells; inhibition, % at 10 µM; AID 1347056; Q293 LMP1-TROYcd NF-kB luciferase reporter, 4 h; 360,000 compounds, 0.98% hits;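 active = compounds whose plate-normalised and pattern-corrected inhibition of the luciferase reporter signal at the single screening dose is 50% or more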
HIF-2a inh – blocks HIF-2a reporter activity; 786-0 RCC cells HIF-2a reporter, luciferase luminescence, overnight; inhibition, % at 18.8 µM; 360,000 compounds, 0.72% hits;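 active = inhibition of the luminescence signal of 40% or more relative to plate controls, in a single-dose primary screen at 18.75 µM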
C8 TRAIL sens – sensitizes caspase-8 expressing cells to TRAIL | inhibition (viability loss, TRAIL sensitization), % at 10 µM | NB7+C8 cells + TRAIL, ATPlite viability luminescence | 360,000 compounds, 1% hits | AID 624354;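 active = compounds causing at least 50% loss of cell viability in the single-dose screen, relative to plate controls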
An asterisk follows results filed as active; / = not tested or not shown.

SMILES	TWEAK Fn14 block	aSyn UTR inh	HSP90 refold inh	TROY signal inh	HIF-2a inh	C8 TRAIL sens
C/C(=N\NC(=O)c1ccc(NS(=O)(=O)c2cccs2)cc1)c1cccs1	6	6	-1	7	12	0
COc1ccc(C2C(C(=O)N3CCN(c4ccccc4)CC3)c3ccccc3C(=O)N2C)cc1OC (stereo not drawn)	-7	10	13	-24	18	68*
CC(C)(C)N(Cc1ccccc1)C(=O)COC(=O)/C=C/c1ccc2c(c1)OCO2	-1	/	/	-2	5	17
CCN1C(=O)[C@@H]2[C@@H]3CN(S(=O)(=O)c4ccc(C)cc4)[C@@H](c4ccccc4F)[C@@H]3C(=O)C[C@@H]2C1=O	0	/	/	0	4	-15
CC(c1ccccc1)N1C(=O)c2ccc(C(=O)Nc3ccc(Br)cc3C(=O)O)cc2C1=O (stereo not drawn)	10	-30	-5	64*	-3	4
Cc1ccc(S(=O)(=O)N2[C@@H](c3ccc(Cl)cc3)C(C(=O)O)=C[C@H]2CC2CCCC2)cc1	7	/	/	29	12	-6
CC(c1ccccc1)C(OC(=O)c1cccc([N+](=O)[O-])c1C(=O)O)c1ccccc1 (stereo not drawn)	3	/	/	-9	6	0
Cc1ccccc1OCC(=O)N/N=C/c1cccc(Oc2ccc([N+](=O)[O-])cc2[N+](=O)[O-])c1	63*	8	0	30	9	14
CCOC(=O)c1c2c(n(-c3ccc(OC)cc3)c1C)C(=O)C(=O)c1ccccc1-2	107*	/	/	61*	83*	95*
Cc1nc(N2CCN(c3ccccn3)CC2)c2c(C)c(C(=O)Nc3c(F)cc(F)cc3Br)sc2n1	65*	10	1	28	-1	16
N=C1CCCC1C(=S)SCCC(N)=O (stereo not drawn)	-4	/	/	-10	6	10
Cn1c(N=Nc2ccccc2)nc2ccccc21	79*	-19	42*	40	-25	93*
NC(=O)c1cccc(-c2ccnc3c2CC(C(=O)Nc2cccc(Oc4ccccc4)c2)O3)c1 (stereo not drawn)	33	/	/	27	-6	-2
CC(C)(C)c1ccc(OCc2ccc(C(=O)N3CCOCC3)o2)cc1	-19	-119	13	-5	-130	8
Cc1ccc(CN2C(=O)c3ccccc3C2c2nnnn2-c2c(C)cccc2C)cc1 (stereo not drawn)	-7	/	/	-8	-3	-11
Cc1ccc2[nH]c(=O)c(CN(Cc3ccco3)S(=O)(=O)c3c(C)ccc4nsnc34)cc2c1	23	29	0	-5	18	2
O=C(c1ccc(OC2CCN(Cc3ccccn3)CC2)cc1)N1CCC[C@H]1CO	0	-20	16*	-14	2	-5
COc1ccc(NC(=O)c2cccc([N+](=O)[O-])c2)cc1	-13	-105	4	-50	-156	-1
COc1cccc(N2CCN(C(=O)CC(C)(C)CC3=NS(=O)(=O)c4ccccc4N3)CC2)c1	15	-23	7	9	22	-7
O=C(CCN1C(=O)S/C(=C\C=C\c2ccccc2)C1=O)Nc1ccc(O)cc1	58*	-204	2	-6	-267	24
Cc1cc(C)c(O)c(-c2n[nH]c3c2C(c2cccc(O)c2)N(Cc2ccco2)C3=O)c1 (stereo not drawn)	17	12	4	60*	30	-2
COc1cccc(C(NC(C)=O)c2ccc3cccnc3c2O)c1 (stereo not drawn)	15	72*	15	10	16	14
CC(C)NC(=O)C1(C)CCN1Cc1cccc(C#N)c1 (stereo not drawn)	5	/	/	1	5	-6
Cc1cc2c(C)cc(=O)[nH]c2cc1NC(=O)CCl	12	-70	0	5	28	-2
O=C(CSc1ccc2ccccc2c1Br)Nc1cccc(S(=O)(=O)NC2=NCCCCC2)c1	21	64*	1	10	20	-1
SMILES	TWEAK Fn14 block	aSyn UTR inh	HSP90 refold inh	TROY signal inh	HIF-2a inh	C8 TRAIL sens
Nc1[nH]c(C(=O)c2ccccc2)c(-c2cccnc2)c1C(=O)NC1CCCCC1	0	/	/	-17	1	-12
CCC(=O)NC(c1ccc(OC)cc1)c1cc(Cl)c2cccnc2c1O (stereo not drawn)	9	81*	2	-13	9	43
Cc1ccc(-c2nc3cccnc3o2)cc1NC(=O)COc1ccc(C(C)(C)C)cc1	59*	7	4	55*	13	39
O=C(/C=C/[C@H]1O[C@@H](n2cnc3c(NC(=O)c4ccccc4)ncnc32)[C@H](O)[C@@H]1O)NCCCN1CCCC1=O	-4	/	/	7	-2	25
CN(C)CCCNC(=O)/C(=C/c1ccc(-c2ccc([N+](=O)[O-])cc2)o1)NC(=O)c1ccccc1	-10	-4	2	-9	11	3
CCOC(=O)c1c(-n2cnnn2)sc2c1CCCC2	-10	13	4	-4	3	10
COc1ccc(-c2cc3c(=O)n(CC(=O)NCCCN4CCC(N5CCCCC5)CC4)ncn3n2)cc1	-1	-2	4	-38	-61	20
O=C(CCN1C(=O)/C(=C/c2ccccc2Cl)SC1=S)Nc1ccccc1C(=O)O	10	-3	0	46	5	-8
O=Nc1c(-c2c(O)[nH]c3cc(Br)ccc23)[nH]c2ccccc12	91*	77*	-6	69*	-17	84*
CCc1ccc2c(c1)C1(NN=C(c3cccc4ccccc34)S1)C(=O)N2 (stereo not drawn)	-17	76*	2	1	10	18
[O-]/C(=C(\C(=S)Nc1cccc2ccccc12)[n+]1ccccc1)c1cccs1	6	-14	0	27	-6	1
CN1C/C(=C/c2ccsc2)C(=O)/C(=C/c2ccsc2)C1	25	-35	-7	-5	47*	18
Cc1cccc(NC(=S)NCC(C)CSc2ccc(Cl)cc2)c1 (stereo not drawn)	0	3	3	52*	6	20
Cc1ccccc1CN1CCN(C/C=C/c2ccccc2)CC1	58*	6	7	12	-18	-16
Cc1ccc(S(=O)(=O)CC(CN2CCOCC2)N2CCOCC2)cc1 (stereo not drawn)	11	-11	2	-3	9	-7
C/C(=N/Nc1ccccc1[N+](=O)[O-])c1ccc([N+](=O)[O-])cc1	-23	-2	-7	51*	14	-7
CN(c1ccccc1)S(=O)(=O)c1cccc(C(=O)NCCc2ccc(O)c(O)c2)c1	39	7	0	56*	-88	28
Cc1ccc(/C=N/Nc2nc3ccccc3[nH]2)s1	50*	-312	10	-57	-190	13
COc1ccc(CN=C(C)c2c(C(F)(F)F)[nH]n(-c3nc4ccccc4s3)c2=O)cc1	58*	-49	2	-34	-83	-7
CCN(c1ccccc1)S(=O)(=O)c1ccc(Cl)c(NC(=O)CSc2nc(N)cc(=O)[nH]2)c1	21	/	/	1	9	-19
CCOC1=C2CN(S(=O)(=O)c3ccc(C)cc3)C(c3ccc(C)cc3)CC2N(S(=O)(=O)c2ccc(C)cc2)C(c2ccccc2)C1 (stereo not drawn)	/	/	/	/	10	7
CCOC(=O)Cc1csc(/N=C/c2c(O)n(-c3ccc(C)c(C)c3)c(=O)c3ccccc23)n1	6	105*	0	-30	15	32
O=C1c2cccc3c([N+](=O)[O-])ccc(c23)C(=O)N1c1nccs1	-58	20	4	39	40	53*
COc1ccc(-c2cc(CNC(C)=O)on2)cc1	1	-23	3	1	-50	-7
CC1(C(=O)NC2CCCC2)CCC(=O)N1CCCn1ccnc1 (stereo not drawn)	8	/	/	17	14	-3
CC1(C(=O)NS(=O)(=O)c2ccccc2C(F)(F)F)CCN1C(=O)CC1CCCC1 (stereo not drawn)	2	/	/	-2	5	-3
